# Test results taken from PubChem BioAssay AID1347423 (Functional Genomics Laboratory (NCATS/FGL), 2020).
# About 210 (0.4%) of roughly 52,000 sequences were called active.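 The calls were made as follows: active = gene whose silencing raises cell survival under the drug, median off-target-corrected z-score across its silencing RNAs 2 or more; inactive = the rest.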 Only a selection was taken, and actives are over-represented in it overall.
# Assay: Resistance to Poly (ADP-Ribose) Polymerase inhibitor: Gene Identification via Genome-wide siRNA Screen
# Conditions: mouse BRCA2 R2336H ES cells, olaparib, CellTiter-Glo viability; active compounds read high
# Outline: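 Mouse BRCA2 R2336H ES cells were reverse-transfected with siRNA (20 nM final), treated at 48 h with 500 nM olaparib, and read by CellTiter-Glo after 72 h. Scores: MAD-based z per siRNA, median per gene, seed off-target correction.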
row,Sequence,z-score
1,GCAGCACCUUUGUGGUUCCTT against Ins2,-0.904 (inactive)
2,GCACGUGGGCUAUUCCUACTT against Gria1,2.78 (active)
3,CGGCCUAUCUCUUGGUUUATT against Usp18,2.69 (active)
4,GACUAGAACAACAGAAAGUTT against Vax2,1.24 (inactive)
5,GGGCAGAGUGAUGUUGUCATT against Gsdmdc1,-1.93 (inactive)
6,GGAAAGAAUAUGAGAAUGCTT against Reck,2.07 (inactive)
7,CACGGGCAUCCUUGACUCCTT against Mbp,0.994 (inactive)
8,GGCAUUGUGAAGCUGAAACTT against Ptpn9,1.93 (active)
9,GGGCACCUAUUCAGAUACCTT against Mtap2,0.64 (inactive)
10,GGCAUUUGAAGAUGUUUCUTT against Hmgb3,1.56 (active)
11,CCGACGUGCAUGGAGAAAATT against 1700030J22Rik,-1.71 (inactive)
12,GCACACCCAAUGCUCUAAGTT against Mare,0.284 (inactive)
13,GCUCAACAGACUCUGUACUTT against Igsf4d,2.89 (inactive)
14,GCUGAACUAUAACUUGAAATT against Stat1,0.735 (inactive)
15,CCUUAUUUUACGGAACUGCTT against Olfr1018,0.819 (inactive)
16,GGAAGAGAUGGAAUUAUUGTT against Sh3bp5,-0.737 (inactive)
17,GGCCAUCAGAUAGUUUAAUTT against AW551984,-0.3 (inactive)
18,GGCCAAAUCAUGGAUGCAGTT against Comt,-1.72 (inactive)
19,GGAGAUCGUGCAAUUCAUUTT against Rasl2-9,-0.53 (inactive)
20,CCAUAAACGACGAAAUGAUTT against Usp11,2.97 (active)
21,GCUCAGACAUGUUCUUACCTT against BC037527,0.547 (inactive)
22,GGCUGUGAGAUAGAUCUAATT against E130112L23Rik,-0.595 (inactive)
23,GCUCAUUCUUACCAAUCUCTT against 2210413P10Rik,-0.897 (inactive)

row,Sequence,z-score
1,GGCCAUUAACAGCAGUCUGTT against Kifc1,-2.66 (inactive)
2,CCCUCAACUUUCAGAUCAGTT against Ard1,0.611 (inactive)
3,CCUUCAAUUUCAGUUCAGATT against Olfr1388,0.422 (inactive)
4,GCCGACGUAGUGACAUUCUTT against Crybb3,-1.17 (inactive)
5,GCCUCAUUGAAAGGAUCCATT against GnT-IX,-0.888 (inactive)
6,GGACUAUCAGGACCUUUUUTT against Dnajb3,-1.77 (inactive)
7,GGAAAAGGAGGUGGUACUGTT against Agc1,0.55 (inactive)
8,CCGGUUGCUAGGCUAAACATT against Wdr68,-3.25 (inactive)
9,GGUUGACAUCGACCAAUCATT against Klhl1,1.3 (active)
10,GGACACAAAUGACAUCAACTT against Ptpns1,-0.156 (inactive)
11,GGAAAUGCCUUCAGAAAUUTT against Slc9a3r1,0.863 (inactive)
12,GGAUAUUGAACACUUCUUGTT against D330017J20Rik,1.25 (inactive)
13,GGAGUGUGAUCAAGUUCAUTT against Eya4,0.648 (inactive)
14,GUGAUGACUGAGCUUCUAATT against Olfr1446,-1.51 (inactive)
15,GGACUUGUCUUUGACACGCTT against Nt5c2,2.18 (inactive)
16,GGAUGAAAAAUACUGGUGUTT against Ugt8,3.17 (inactive)
17,GCCAAUGAUGUAGCAAAUUTT against Slc20a1,2.1 (active)
18,GCUUUUACAAGACCUGUUCTT against Pde2a,1.02 (active)
19,GGUACCGGAAAGGAAGUGUTT against Grm1,-0.666 (inactive)
20,GGAACAGUCUGAAAUACACTT against Usp18,0.039 (active)
21,CGUGUGAGGUUUGUGAAAGTT against Gzmf,-2.41 (inactive)
22,CGUACUCUAUGAGGUGCCATT against Rab6ip1,0.703 (inactive)
23,CCCAGGACUCAUGAUUACATT against Tas2r134,-1 (inactive)

row,Sequence,z-score
1,GGAGUUGAUCAAGACAGAGTT against S100a5,-0.443 (inactive)
2,GCAGAUCUCUUACGUCAUCTT against Adam9,0.749 (inactive)
3,GGAAUACUUAUAGCUGACUTT against Rdhe2,0.32 (inactive)
4,CCCUGUACACACCUAAAAATT against D10Ertd438e,1.39 (inactive)
5,GGGACUUUCAUAAUGCCAGTT against Snip1,0.733 (inactive)
6,GCAAUGGUUGGUUCAAUAATT against 5730427C23Rik,-1.47 (inactive)
7,CCUAGUUGAAAAUUGGGAATT against 0610025O11Rik,-0.794 (inactive)
8,GGCUACGAAACCAGAAGAUTT against Shd,0.117 (inactive)
9,GGAGAUGAACAAGGACCUATT against Apoa1,1.02 (active)
10,GGAUUCUGCCUGAUCAAUGTT against 1110008F13Rik,-1.08 (inactive)
11,GGCCAGCAGACUAUUUAUUTT against 1110021N07Rik,-1.57 (inactive)
12,CCUCAAGAGAGCUACCGCATT against 1700018C11Rik,0.313 (inactive)
13,GGGAAAUCAGUUUUACAAATT against Chl1,2.76 (active)
14,GGUGUGCAUCAAGCGACUGTT against Cacng6,1.29 (inactive)
15,CCGUAUCCGGCAUUGGAUUTT against Mrps16,0.345 (inactive)
16,GGUUAAUGGGAAACUCUGCTT against Pias3,2.89 (active)
17,CCAUCUUGGGUUCUGGUCATT against BC057627,-0.312 (active)
18,GGCAAGAGAAUUCAGAUCUTT against Slc5a1,2.6 (inactive)
19,CGAUUAUGACCGAUAUAGATT against Fusip1,0.823 (inactive)
20,CCCUAAAACCAAAUGUACATT against E130014J05Rik,6.23 (active)
21,CCCUUCACAACUUCUUAAUTT against Olfr872,0.609 (inactive)
22,GGUCACGUGCAGUUAUAUCTT against Rab32,0.0398 (inactive)
